# Data taken from the supplement of paper PMC10037445.
# In all, about 2,900 compounds were measured (“NF-kB SEAP reporter activity, fold change vs agonist alone”: median about 0.99, highest 2% from about 2.6 on). The sample holds the highest values, similar compounds and a random draw of the others, so the mix is not that of the screen.
# What was measured:
# RAW-Dual [1] = assay: NF-kB SEAP reporter activity, fold change vs agonist alone; higher = enhanced NF-kB activity
# How it was run: (§1)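 RAW-Dual macrophages (50,000 cells/well in DMEM, 384-well plates) received 50 nL of library stock by pin tool, then a PRR agonist 1 h later, and were kept at 37 °C, 5% CO2. After 20 hours, supernatant was read for IRF by QuantiLuc luminescence and for NF-κB by QuantiBlue absorbance at 620 nm. Reporter activity is fold change over agonist-alone wells. Cytotoxic wells had IncuCyte confluency below 70% of agonist controls in both mask sets.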
# RAW-Dual [2] = assay: NF-kB SEAP reporter activity, fold change vs agonist alone; cytotoxicity flag (confluency mask): not cytotoxic; higher = enhanced NF-kB activity
# How it was run: as §1
# RAW-Dual [3] = assay: NF-kB SEAP reporter activity, fold change vs agonist alone; cytotoxicity flag (confluency mask): cytotoxic (confluency <70% of control); higher = enhanced NF-kB activity
# How it was run: as §1
# [4] = library stock concentration (final ~1000-fold dilution): 10 mM, cytotoxicity flag (confluency mask): not cytotoxic, agonist: Imiquimod (TLR7) […]
# [5] = library stock concentration (final ~1000-fold dilution): 10 mM, cytotoxicity flag (confluency mask): not cytotoxic, agonist: MPLA (TLR4) […]
# [6] = agonist: ODN 1826 (TLR9) 0.5 ug/mL
# [7] = agonist: Pam2CSK4 (TLR2/6) 0.1 ug/mL
# [8] = agonist: Pam3CSK4 (TLR2/1) 0.1 ug/mL
smiles,measurement,setting,value
Cn1ncc(Cl)c1-c1cc(C(=O)NC(CN)Cc2cccc(F)c2)sc1Cl (centres undefined),NF-kB SEAP reporter activity,RAW-Dual [1]; [4],1.39
same,NF-kB SEAP reporter activity,RAW-Dual [1]; [5],1.77
CCCC(NC(=O)C1C2CCCC2CN1C(=O)C(NC(=O)C(NC(=O)c1cnccn1)C1CCCCC1)C(C)(C)C)C(=O)C(=O)NC1CC1 (centres undefined) (library stock concentration (final ~1000-fold dilution): 10 mM),NF-kB SEAP reporter activity,RAW-Dual [2]; agonist: LPS (TLR4) 0.1 ug/mL,1.3
same,NF-kB SEAP reporter activity,RAW-Dual [2]; [6],0.887
same,NF-kB SEAP reporter activity,RAW-Dual [2]; [7],0.68
same,NF-kB SEAP reporter activity,RAW-Dual [2]; [8],0.601
CCCC(NC(=O)C1C2CCCC2CN1C(=O)C(NC(=O)C(NC(=O)c1cnccn1)C1CCCCC1)C(C)(C)C)C(=O)C(=O)NC1CC1 (centres undefined),NF-kB SEAP reporter activity,RAW-Dual [1]; [4],0.65
same,NF-kB SEAP reporter activity,RAW-Dual [1]; [5],1.02
Nc1nc(F)nc2c1ncn2C1OC(CO)C(O)C1O (centres undefined),NF-kB SEAP reporter activity,RAW-Dual [1]; [4],0.92
same,NF-kB SEAP reporter activity,RAW-Dual [1]; [5],0.844
Nc1nc(F)nc2c1ncn2C1OC(CO)C(O)C1O (centres undefined) (library stock concentration (final ~1000-fold dilution): 10 mM),NF-kB SEAP reporter activity,RAW-Dual [2]; agonist: LPS (TLR4) 0.1 ug/mL,1.1
same,NF-kB SEAP reporter activity,RAW-Dual [2]; [6],1.03
same,NF-kB SEAP reporter activity,RAW-Dual [2]; [7],1.06
same,NF-kB SEAP reporter activity,RAW-Dual [2]; [8],1.22
CC(C)CC(NC(=O)C(CCc1ccccc1)NC(=O)CN1CCOCC1)C(=O)NC(Cc1ccccc1)C(=O)NC(CC(C)C)C(=O)C1(C)CO1 (centres undefined) (library stock concentration (final ~1000-fold dilution): 10 mM),NF-kB SEAP reporter activity,RAW-Dual [2]; agonist: LPS (TLR4) 0.1 ug/mL,0.318
same,NF-kB SEAP reporter activity,RAW-Dual [2]; [6],1.18
same,NF-kB SEAP reporter activity,RAW-Dual [2]; [7],0.683
same,NF-kB SEAP reporter activity,RAW-Dual [2]; [8],0.456
CC(C)CC(NC(=O)C(CCc1ccccc1)NC(=O)CN1CCOCC1)C(=O)NC(Cc1ccccc1)C(=O)NC(CC(C)C)C(=O)C1(C)CO1 (centres undefined),NF-kB SEAP reporter activity,RAW-Dual [1]; [4],2.33
same,NF-kB SEAP reporter activity,RAW-Dual [1]; [5],0.832
CCc1c(N(CC)C2CCOCC2)cc2oc(C3CCN(C(C)C)CC3)cc2c1C(=O)NCc1c(C)cc(C)[nH]c1=O (library stock concentration (final ~1000-fold dilution): 10 mM),NF-kB SEAP reporter activity,RAW-Dual [2]; agonist: LPS (TLR4) 0.1 ug/mL,1.13
same,NF-kB SEAP reporter activity,RAW-Dual [2]; [6],0.983
same,NF-kB SEAP reporter activity,RAW-Dual [2]; [7],1.04
same,NF-kB SEAP reporter activity,RAW-Dual [2]; [8],0.941
CCc1c(N(CC)C2CCOCC2)cc2oc(C3CCN(C(C)C)CC3)cc2c1C(=O)NCc1c(C)cc(C)[nH]c1=O,NF-kB SEAP reporter activity,RAW-Dual [1]; [4],1.34
same,NF-kB SEAP reporter activity,RAW-Dual [1]; [5],1.04
COCC(NC(=O)c1cnc(C)s1)C(=O)NC(COC)C(=O)NC(Cc1ccccc1)C(=O)C1(C)CO1 (centres undefined) (library stock concentration (final ~1000-fold dilution): 10 mM),NF-kB SEAP reporter activity,RAW-Dual [2]; agonist: LPS (TLR4) 0.1 ug/mL,0.377
same,NF-kB SEAP reporter activity,RAW-Dual [2]; [6],1.25
same,NF-kB SEAP reporter activity,RAW-Dual [2]; [7],0.279
same,NF-kB SEAP reporter activity,RAW-Dual [2]; [8],0.692
COCC(NC(=O)c1cnc(C)s1)C(=O)NC(COC)C(=O)NC(Cc1ccccc1)C(=O)C1(C)CO1 (centres undefined),NF-kB SEAP reporter activity,RAW-Dual [1]; [4],2.34
same,NF-kB SEAP reporter activity,RAW-Dual [1]; [5],1.21
CC(C)(O)CNc1ncc(-c2ccnc(Nc3ccncc3)n2)c(CC2CC2)n1 (library stock concentration (final ~1000-fold dilution): 10 mM),NF-kB SEAP reporter activity,RAW-Dual [2]; agonist: LPS (TLR4) 0.1 ug/mL,4.13
same,NF-kB SEAP reporter activity,RAW-Dual [2]; [6],0.366
same,NF-kB SEAP reporter activity,RAW-Dual [2]; [7],0.814
same,NF-kB SEAP reporter activity,RAW-Dual [2]; [8],1.66
COc1cc(N2CCN(C)CC2)ccc1Nc1nccc(-c2cn(C)c3cnccc23)n1,NF-kB SEAP reporter activity,RAW-Dual [1]; [4],0.285
same,NF-kB SEAP reporter activity,RAW-Dual [1]; [5],1.58
Nc1ncc(-c2ccnc(Nc3ccncc3)n2)c(CC2CC2)n1,NF-kB SEAP reporter activity,"RAW-Dual [1]; library stock concentration (final ~1000-fold dilution): 10 mM, cytotoxicity flag (confluency mask): cytotoxic (confluency <70% of control), agonist: Imiquimod (TLR7) […]",0.641
same,NF-kB SEAP reporter activity,"RAW-Dual [1]; library stock concentration (final ~1000-fold dilution): 10 mM, cytotoxicity flag (confluency mask): cytotoxic (confluency <70% of control), agonist: MPLA (TLR4) […]",2.13
CC(C)(O)CNc1ncc(-c2ccnc(Nc3ccnc(Cl)c3)n2)c(CC2CC2)n1,NF-kB SEAP reporter activity,RAW-Dual [1]; [4],0.784
same,NF-kB SEAP reporter activity,RAW-Dual [1]; [5],2.07
CC(C)(O)CNc1nc(Nc2ccnc(C(F)(F)F)c2)nc(-c2cccc(C(F)(F)F)n2)n1,NF-kB SEAP reporter activity,RAW-Dual [1]; [4],1.19
same,NF-kB SEAP reporter activity,RAW-Dual [1]; [5],1.28
Nc1ncc(-c2ccnc(Nc3ccncc3)n2)c(CC2CC2)n1 (library stock concentration (final ~1000-fold dilution): 10 mM),NF-kB SEAP reporter activity,RAW-Dual [3]; agonist: LPS (TLR4) 0.1 ug/mL,4.89
same,NF-kB SEAP reporter activity,RAW-Dual [3]; [6],0.424
same,NF-kB SEAP reporter activity,RAW-Dual [3]; [7],0.975
same,NF-kB SEAP reporter activity,RAW-Dual [3]; [8],1.51
CC(C)(O)CNc1ncc(-c2ccnc(Nc3ccncc3)n2)c(CC2CC2)n1,NF-kB SEAP reporter activity,RAW-Dual [1]; [4],0.914
same,NF-kB SEAP reporter activity,RAW-Dual [1]; [5],2.18
CC(C)(O)CNc1nc(Nc2ccnc(C(F)(F)F)c2)nc(-c2cccc(C(F)(F)F)n2)n1 (library stock concentration (final ~1000-fold dilution): 10 mM),NF-kB SEAP reporter activity,RAW-Dual [2]; agonist: LPS (TLR4) 0.1 ug/mL,1.51
same,NF-kB SEAP reporter activity,RAW-Dual [2]; [6],1.61
same,NF-kB SEAP reporter activity,RAW-Dual [2]; [7],1.09
same,NF-kB SEAP reporter activity,RAW-Dual [2]; [8],1.59
COc1cc(N2CCN(C)CC2)ccc1Nc1nccc(-c2cn(C)c3cnccc23)n1 (library stock concentration (final ~1000-fold dilution): 10 mM),NF-kB SEAP reporter activity,RAW-Dual [2]; agonist: LPS (TLR4) 0.1 ug/mL,1.02
same,NF-kB SEAP reporter activity,RAW-Dual [2]; [6],0.192
same,NF-kB SEAP reporter activity,RAW-Dual [2]; [7],1.14
same,NF-kB SEAP reporter activity,RAW-Dual [2]; [8],1.44
CC(C)(O)CNc1ncc(-c2ccnc(Nc3ccnc(Cl)c3)n2)c(CC2CC2)n1 (library stock concentration (final ~1000-fold dilution): 10 mM),NF-kB SEAP reporter activity,RAW-Dual [2]; agonist: LPS (TLR4) 0.1 ug/mL,5.81
same,NF-kB SEAP reporter activity,RAW-Dual [2]; [6],0.935
same,NF-kB SEAP reporter activity,RAW-Dual [2]; [7],1.41
same,NF-kB SEAP reporter activity,RAW-Dual [2]; [8],1.8
Cc1nc(N)sc1-c1ccnc(Nc2ccc(N3CCOCC3)cc2)n1,NF-kB SEAP reporter activity,RAW-Dual [1]; [4],0.996
same,NF-kB SEAP reporter activity,RAW-Dual [1]; [5],1.39
Cc1nc(N)sc1-c1ccnc(Nc2ccc(N3CCOCC3)cc2)n1 (library stock concentration (final ~1000-fold dilution): 10 mM),NF-kB SEAP reporter activity,RAW-Dual [2]; agonist: LPS (TLR4) 0.1 ug/mL,0.713
same,NF-kB SEAP reporter activity,RAW-Dual [2]; [6],0.256
same,NF-kB SEAP reporter activity,RAW-Dual [2]; [7],0.401
same,NF-kB SEAP reporter activity,RAW-Dual [2]; [8],0.522
CCNC1CC(C)S(=O)(=O)c2sc(S(N)(=O)=O)cc21.Cl (centres undefined) (library stock concentration (final ~1000-fold dilution): 10 mM water),NF-kB SEAP reporter activity,RAW-Dual [2]; agonist: LPS (TLR4) 0.1 ug/mL,1.49
same,NF-kB SEAP reporter activity,RAW-Dual [2]; [6],1.13
same,NF-kB SEAP reporter activity,RAW-Dual [2]; [7],1.09
same,NF-kB SEAP reporter activity,RAW-Dual [2]; [8],0.997
CCNC1CC(C)S(=O)(=O)c2sc(S(N)(=O)=O)cc21.Cl (centres undefined),NF-kB SEAP reporter activity,"RAW-Dual [1]; library stock concentration (final ~1000-fold dilution): 10 mM water, cytotoxicity flag (confluency mask): not cytotoxic, agonist: Imiquimod (TLR7) […]",0.908
same,NF-kB SEAP reporter activity,"RAW-Dual [1]; library stock concentration (final ~1000-fold dilution): 10 mM water, cytotoxicity flag (confluency mask): not cytotoxic, agonist: MPLA (TLR4) […]",0.982
